The target of assay [1] is Lysosomal acid glucosylceramidase (Homo sapiens) (UniProt P04062). The assay is described as follows: Glucocerebrosidase-p2 (AID 348; in the data active means potency below about 10 µM; further: potency means the concentration at half of the fitted maximal effect). The conditions noted are these: purified GBA, blue fluorogenic substrate, 40 min. The gist of the method:
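Compounds titrated from 0.6 nM upwards against 0.2 nM enzyme in pH 5.9 citric acid/KH2PO4, taurocholate, tween-20; blue fluorogenic substrate 80 uM, 40 min room temperature, stopped and read Ex 365/Em 440 for AC50.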

The nature of assay [2]: AP1 Signaling Pathway (AID 357; active means well fitted curve in either direction with a large enough effect, not every such curve was filed as active;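 further: ME-180 reporter cells stimulated with EGF at its EC50 level; on the % scale 0 is the no-effect control and ±100 the full control effect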). The conditions noted are these: ME-180 AP-1-bla reporter, EGF-induced, beta-lactamase ratio, 5 h; at 7.69 µM (top of the series) unless noted. The gist of the method:
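A ratiometric CCF4 readout (405 nm excitation; 460 and 530 nm emission) quantified AP-1-driven beta-lactamase in ME-180 cells after 5 h with compound and EC50 EGF; AC50 values were derived for activators and inhibitors.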

Assay [3] concerns the target Cytochrome P450 1A2 (Homo sapiens) (UniProt P05177). The assay is described as follows: p450-cyp1a2 (AID 410; calls by dose curve; further: potency means the concentration at half of the fitted maximal effect). The following applies: recombinant CYP1A2, luciferin-ME demethylation, luminescence; series mostly up to 57 µM. The gist of the method: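 Inhibition was calculated relative to 57 uM furafylline (full inhibition). The reaction used human CYP1A2 at 20nM with Luciferin-ME at its Km, 100uM, driven by an NADPH-regenerating system for 60 min at room temperature.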

Assay [4] is described as follows: NFAT Signaling Pathway (AID 444; active means well fitted curve in either direction with a large enough effect, not every such curve was filed as active;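 further: carbachol stimulus at about its EC50 of 1 µM final; on the % scale 0 is the no-effect control and ±100 the full control effect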). The following applies: Jurkat NFAT-bla M1, carbachol, beta-lactamase ratio, 5 h; at 7.69 µM (top of the series) unless noted. The gist of the method:
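Jurkat cells with NFAT-driven β-lactamase reporter and co-expressed M1 receptor, stimulated with carbachol (final 1 uM, ~EC50), compound titration, 5 h at 37 °C. CCF4 loaded 1 h at RT; 460/530 nm ratio gave %activity and AC50.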

Assay [5] is described as follows: Stat Signaling Pathway (AID 446; active means well fitted curve in either direction with a large enough effect, not every such curve was filed as active;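 further: ME-180 cervical cancer cells given 40 pM IL-6 alongside compound; SIE-controlled beta-lactamase reporter measured as 460/530 nm FRET emission ratio; on the % scale 0 is the no-effect control and ±100 the full control effect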). The conditions noted are these: ME-180 SIE beta-lactamase reporter, IL-6 stimulated, 5 h; at 7.69 µM (top of the series) unless noted. An outline of the steps: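 ME-180 cells carrying a SIE-driven beta-lactamase reporter are stimulated with 40 pM IL-6 for 5 h at 37C in the presence of compound. The 460/530 nm FRET substrate ratio is read after 2.5 h at RT. Data are normalised to 300 pM IL-6 and to 125 nM JAK inhibitor controls.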

Assay [6] concerns the target Glucocorticoid receptor (Homo sapiens) (UniProt P04150). In words: GR-GFP Redistribution (AID 450;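 active means compounds whose dose series gives a full or clear partial fitted curve of increased nuclear translocation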; further: potency means the concentration at half of the fitted maximal effect). The following applies: U2OS GR-GFP nuclear translocation, laser cytometry, 2 h.
For assay [7] the target is unchanged. In words: GR-EFC Redistribution (AID 451; calls by dose curve; further: potency means the concentration at half of the fitted maximal effect). The following applies: CHO-K1 GR-EFC translocation, beta-gal luminescence, 2 h. An outline of the steps:
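CHO-K1 cells expressing nuclear EA and GR-ED fragments of b-gal; compounds titrated up to 46 uM final, 2 h at 37 C. GR nuclear translocation read as complemented b-gal luminescence after 1 h RT detection.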

Assay [8] has as its target Mitogen-activated protein kinase 10 (Mus musculus) (UniProt Q61831). In words: JNK3 AlphaScreen Assay (AID 530; active means well fitted curve in either direction with a large enough effect, not every such curve was filed as active;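 further: kinase came from lysate of stimulated human HepG2 cells; signal reports phosphorylation of biotinylated GST-cJun 1-79 at Ser73 with 10 µM ATP; on the % scale 0 is the no-effect control and ±100 the full control effect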). The following applies: JNK3 lysate, c-Jun phosphorylation; series mostly up to 57.1 µM. The gist of the method:
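qHTS format: compounds tested as titrations against IL-1beta/TNF-alpha-activated HepG2 lysate JNK3 with biotin-GST-cJun substrate and 10 uM ATP at room temperature. Loss of anti-phospho-cJun AlphaScreen signal indicates inhibition.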

The target of assay [9] is Cytochrome P450 3A4 (Homo sapiens) (UniProt P08684). In words: qHTS Assay for Inhibitors and Substrates of Cytochrome P450 3A4 (AID 884). Further: potency means the concentration at half of the fitted maximal effect; nearly all actives have a fitted effect of over 50% in size. The following applies: recombinant CYP3A4, Luciferin-PPXE luminescence; series mostly up to 57.1 µM. The gist of the method: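 20 nM human CYP3A4 with 25 uM Luciferin-PPXE (at KM) in 200 mM KPO4, preincubated 10 min with compound; NADPH regeneration started a 60 min RT reaction. Luciferin detected by luminescence, normalized to 57 uM ketoconazole as full inhibition.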
For orientation: In qHTS, concentration-response curves come from the screen itself.

Assay [10] has the same target. In words: qHTS Assay for Activators of Cytochrome P450 3A4 (AID 885). Further: nearly all actives have a fitted effect of over 65% in size. The conditions noted are these: recombinant CYP3A4, Luciferin-PPXE luminescence, 60 min; series mostly up to 57.1 µM. The gist of the method:
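Human CYP3A4 (20 nM) with Luciferin-PPXE at 25 uM (its KM) in 200 mM KPO4; 10 min compound preincubation, then NADPH regeneration and 60 min reaction at RT. Luciferin read by luminescence; normalized to 57 uM ketoconazole full inhibition.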

Assay [11] addresses Cytochrome P450 2C19 (Homo sapiens) (UniProt P33261). The assay is described as follows: qHTS Assay for Inhibitors and Substrates of Cytochrome P450 2C19 (AID 899). Further: potency means the concentration at half of the fitted maximal effect; nearly all actives have a fitted effect of over 60% in size. The following applies: recombinant CYP2C19, luciferin-H EGE luminescence; series mostly up to 57.1 µM. An outline of the steps: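 5 nM human CYP2C19 with 10uM Luciferin-H EGE (at KM) in 50mM KPO4, compound preincubated 10 min at 37C, then NADPH regeneration for 60 min at 37C. Luciferin read by luminescence after detection reagent; normalized to 57uM ketoconazole as full inhibition.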

A short description of assay [12]: Confirmation and Secondary Assay for Modulators of Hemoglobin Beta Chain Splicing at IVS2 654 locus (AID 910).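 Further: HeLa cells stably carrying EGFP split by mutant beta-globin IVS2-654 intron; % of control where 0% means no effect.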 The conditions noted are these: HeLa EGFP-654 splicing reporter, GFP fluorescence, 48 h; series mostly up to 38.3 µM. An outline of the steps:
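HeLa cells stably expressing EGFP interrupted by β-globin IVS2-654 intron, seeded overnight in Opti-MEM/2% FCS, then treated 2 days at 37 °C. Restored splicing read as total peak GFP intensity per well by laser scanning cytometry (488 nm excitation, 500–520 nm emission); 500 nM antisense PNA as control.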

A short description of assay [13]: Confirmation and Secondary Assay for Modulators of Hemoglobin Beta Chain Splicing at IVS2 705 locus (AID 930).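 Further: HeLa cells stably expressing the EGFP-705 splicing reporter; % of control where 0% means no effect.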 The following applies: HeLa EGFP-705 splicing reporter, GFP fluorescence, 48 h; series mostly up to 38.3 µM. The gist of the method: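 Splice-correction reporter: EGFP cDNA split by beta-globin intron 2 bearing the 705 mutation, stably in HeLa. Compound incubation 2 days, 37C; fluorescent objects 5-250 µm summed per well.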

Assay [14] can be described thus: qHTS Assay for Lipid Storage Modulators (AID 1519; calls by dose curve). The following applies: Drosophila S3 cells, BODIPY lipid droplet/cell ratio, laser cytometry, cells loaded with oleic acid; for activity change, negative = inhibition: at 57.5 µM (top of the series). An outline of the steps: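 Cells seeded at 5,000 per well were treated with compounds over a concentration series and loaded with oleic acid (400 uM, as added). Lipid droplet fluorescence (488 nm excitation, 500-530 nm channel) was read by laser-scanning cytometry and normalized to 20 uM Triacsin C.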

The target of assay [15] is Ubiquitin carboxyl-terminal hydrolase 1 (Homo sapiens) (UniProt O94782). In words: Inhibitors of USP1/UAF1: Pilot qHTS (AID 504865). Further: nearly all actives have a fitted effect of over 35% in size. Further: potency means the concentration at half of the fitted maximal effect. The following applies: purified USP1/UAF1, Ub-rhodamine cleavage fluorescence; series mostly up to 54.9 µM. An outline of the steps:
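1nM USP1/UAF1 + cpd, 15 min RT; start w/ Ub-Rho 150nM final; kinetic FL 480/540 nm, 6 reads q60 s. Buffer 50mM HEPES pH 7.8, 0.5mM EDTA, 1mM TCEP, 0.01% Tween-20, 0.1 mg/ml BSA.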

Assay [16] in a line: Primary qHTS for small molecule stabilizers of the endoplasmic reticulum resident proteome: Secreted ER Calcium Modulated Protein (SERCaMP) assay (AID 1508630). Further: on the % scale 0 is the no-effect control and ±100 the full control effect. The following applies: SH-SY5Y GLuc-SERCaMP (Gaussia luciferase released on ER calcium loss) secretion, thapsigargin, luminescence; series mostly up to 38.4 µM. An outline of the steps:
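GLuc-SERCaMP-expressing SH-SY5Y cells, pretreated 16 h with compound, are challenged with thapsigargin to empty ER calcium stores; after 4 h, coelenterazine is added directly to the medium and luminescence is imaged.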

Assay [17] concerns the target 3',5'-cyclic-AMP phosphodiesterase 4B (Homo sapiens) (UniProt Q07343). The assay is described as follows: qHTS Assay for Inhibitors of PDE-IV (AID 607; active means well fitted activation curve with a large enough effect in the main read-out, with a control signal flat, not every such curve was filed as active; further: % of control where 0% means no effect). The following applies: HEK293 ACTOne CNG channel cells, membrane potential fluorescence; series mostly up to 22.9 µM. An outline of the steps:
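HEK293 ACTOne cells with CNG channel (1000/well), endogenous PDE4; membrane potential dye, compounds up to 22.9 uM final. Fluorescence Ex 535/Em 590; RO 20-1724 (100 uM final) as reference.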

Setting [18] is: measured here: cell count channel max response.
The mark [19] stands for this setting: measured here: lipid channel max response.

Structures are written as SMILES. Inconclusive results are not listed. Calls of active or inactive are those of the source. Unless noted, the call rests on the fitted dose curve; in most records, active means well fitted curve in the direction sought with a large enough effect; inconclusive means small, poorly fitted or top-dose-only effect, or another doubt; inactive means no such curve, though single readings can be large; an effect the other way counts as inactive or inconclusive.

Glucocorticoid receptor (Homo sapiens), sequence (P04150 whole entry, looked up): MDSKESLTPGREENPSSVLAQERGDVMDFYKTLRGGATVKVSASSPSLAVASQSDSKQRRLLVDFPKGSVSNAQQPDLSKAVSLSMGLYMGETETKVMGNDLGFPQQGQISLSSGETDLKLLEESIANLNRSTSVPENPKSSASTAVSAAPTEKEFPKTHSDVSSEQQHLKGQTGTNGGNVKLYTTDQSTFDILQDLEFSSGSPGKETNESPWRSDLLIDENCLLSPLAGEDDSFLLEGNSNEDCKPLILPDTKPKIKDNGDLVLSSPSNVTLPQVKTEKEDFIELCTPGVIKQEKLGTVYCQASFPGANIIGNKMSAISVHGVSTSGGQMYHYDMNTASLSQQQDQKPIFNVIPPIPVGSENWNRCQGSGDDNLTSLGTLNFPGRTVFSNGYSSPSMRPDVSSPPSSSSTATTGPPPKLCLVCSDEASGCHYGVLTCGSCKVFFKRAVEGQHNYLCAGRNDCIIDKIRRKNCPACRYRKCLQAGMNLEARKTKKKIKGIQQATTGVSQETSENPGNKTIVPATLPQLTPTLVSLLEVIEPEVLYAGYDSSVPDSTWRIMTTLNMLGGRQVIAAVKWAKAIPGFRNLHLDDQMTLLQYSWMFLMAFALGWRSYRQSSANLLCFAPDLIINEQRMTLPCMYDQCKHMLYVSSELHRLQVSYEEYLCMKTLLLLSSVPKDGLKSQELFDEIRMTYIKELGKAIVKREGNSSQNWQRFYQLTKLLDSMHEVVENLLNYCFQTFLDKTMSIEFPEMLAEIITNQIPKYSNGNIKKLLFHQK
3',5'-cyclic-AMP phosphodiesterase 4B (Homo sapiens), sequence (Q07343 whole entry, looked up): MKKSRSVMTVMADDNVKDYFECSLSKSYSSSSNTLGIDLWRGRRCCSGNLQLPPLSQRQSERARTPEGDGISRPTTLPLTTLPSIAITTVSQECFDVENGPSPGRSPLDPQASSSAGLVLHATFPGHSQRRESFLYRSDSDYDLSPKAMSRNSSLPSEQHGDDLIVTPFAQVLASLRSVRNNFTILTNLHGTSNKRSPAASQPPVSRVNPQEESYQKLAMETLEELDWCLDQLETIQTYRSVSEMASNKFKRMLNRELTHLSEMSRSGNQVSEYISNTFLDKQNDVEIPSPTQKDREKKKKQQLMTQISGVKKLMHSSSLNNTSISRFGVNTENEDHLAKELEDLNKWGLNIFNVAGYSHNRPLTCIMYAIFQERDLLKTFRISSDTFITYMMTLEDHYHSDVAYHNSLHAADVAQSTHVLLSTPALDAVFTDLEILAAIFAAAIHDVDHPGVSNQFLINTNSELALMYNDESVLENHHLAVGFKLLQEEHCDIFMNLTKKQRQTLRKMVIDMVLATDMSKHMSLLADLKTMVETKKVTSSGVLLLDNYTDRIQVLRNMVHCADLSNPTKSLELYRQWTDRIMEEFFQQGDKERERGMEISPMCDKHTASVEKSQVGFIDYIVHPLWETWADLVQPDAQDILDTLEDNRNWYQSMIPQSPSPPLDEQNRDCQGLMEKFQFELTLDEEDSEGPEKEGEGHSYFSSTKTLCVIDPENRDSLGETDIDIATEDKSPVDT
Cytochrome P450 3A4 (Homo sapiens), sequence (P08684 whole entry, looked up): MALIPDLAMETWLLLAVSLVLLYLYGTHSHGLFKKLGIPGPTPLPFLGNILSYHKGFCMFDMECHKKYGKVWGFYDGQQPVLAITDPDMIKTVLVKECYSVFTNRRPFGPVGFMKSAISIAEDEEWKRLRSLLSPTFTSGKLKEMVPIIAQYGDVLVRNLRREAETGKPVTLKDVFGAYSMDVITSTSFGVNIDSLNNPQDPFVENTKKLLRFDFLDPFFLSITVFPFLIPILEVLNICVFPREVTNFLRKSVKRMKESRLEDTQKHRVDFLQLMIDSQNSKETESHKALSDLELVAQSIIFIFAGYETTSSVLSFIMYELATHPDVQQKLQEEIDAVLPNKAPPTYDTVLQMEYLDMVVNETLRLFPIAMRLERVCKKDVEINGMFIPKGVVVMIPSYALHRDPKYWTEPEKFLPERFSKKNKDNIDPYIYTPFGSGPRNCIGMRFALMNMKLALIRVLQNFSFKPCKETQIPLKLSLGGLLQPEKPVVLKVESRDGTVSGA
Cytochrome P450 2C19 (Homo sapiens), sequence (P33261 whole entry, looked up): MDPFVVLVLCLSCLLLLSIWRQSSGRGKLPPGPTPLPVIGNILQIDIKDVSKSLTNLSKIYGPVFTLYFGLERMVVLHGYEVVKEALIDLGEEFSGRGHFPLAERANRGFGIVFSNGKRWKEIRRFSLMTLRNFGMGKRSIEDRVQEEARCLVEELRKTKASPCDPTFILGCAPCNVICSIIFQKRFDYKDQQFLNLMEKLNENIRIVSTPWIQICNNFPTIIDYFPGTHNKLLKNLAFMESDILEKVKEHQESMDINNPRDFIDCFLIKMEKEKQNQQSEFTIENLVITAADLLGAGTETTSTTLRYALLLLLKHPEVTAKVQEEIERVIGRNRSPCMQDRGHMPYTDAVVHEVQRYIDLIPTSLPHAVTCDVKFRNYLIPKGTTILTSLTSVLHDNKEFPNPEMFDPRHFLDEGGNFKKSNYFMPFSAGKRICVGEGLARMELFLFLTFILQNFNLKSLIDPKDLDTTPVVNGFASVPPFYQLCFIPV
Ubiquitin carboxyl-terminal hydrolase 1 (Homo sapiens), sequence (O94782 whole entry, looked up): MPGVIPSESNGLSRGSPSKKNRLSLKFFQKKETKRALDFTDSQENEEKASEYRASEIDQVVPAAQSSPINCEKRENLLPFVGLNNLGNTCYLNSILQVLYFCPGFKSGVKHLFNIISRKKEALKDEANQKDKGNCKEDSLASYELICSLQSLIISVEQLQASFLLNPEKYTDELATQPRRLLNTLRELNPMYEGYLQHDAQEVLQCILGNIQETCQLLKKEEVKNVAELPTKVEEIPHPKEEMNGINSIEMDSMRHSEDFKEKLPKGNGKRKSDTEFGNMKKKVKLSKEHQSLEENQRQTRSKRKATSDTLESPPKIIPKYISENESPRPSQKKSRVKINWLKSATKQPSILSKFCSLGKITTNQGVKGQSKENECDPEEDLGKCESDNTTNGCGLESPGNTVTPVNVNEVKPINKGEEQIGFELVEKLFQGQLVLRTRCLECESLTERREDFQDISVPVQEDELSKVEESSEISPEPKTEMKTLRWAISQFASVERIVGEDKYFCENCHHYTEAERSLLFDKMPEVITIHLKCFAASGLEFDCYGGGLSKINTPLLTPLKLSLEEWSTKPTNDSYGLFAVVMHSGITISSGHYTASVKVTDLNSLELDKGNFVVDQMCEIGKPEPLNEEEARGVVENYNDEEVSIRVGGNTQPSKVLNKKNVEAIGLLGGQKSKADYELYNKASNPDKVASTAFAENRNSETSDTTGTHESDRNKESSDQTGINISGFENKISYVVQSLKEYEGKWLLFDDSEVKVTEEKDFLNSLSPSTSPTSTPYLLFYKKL
Lysosomal acid glucosylceramidase (Homo sapiens), sequence (P04062 whole entry, looked up): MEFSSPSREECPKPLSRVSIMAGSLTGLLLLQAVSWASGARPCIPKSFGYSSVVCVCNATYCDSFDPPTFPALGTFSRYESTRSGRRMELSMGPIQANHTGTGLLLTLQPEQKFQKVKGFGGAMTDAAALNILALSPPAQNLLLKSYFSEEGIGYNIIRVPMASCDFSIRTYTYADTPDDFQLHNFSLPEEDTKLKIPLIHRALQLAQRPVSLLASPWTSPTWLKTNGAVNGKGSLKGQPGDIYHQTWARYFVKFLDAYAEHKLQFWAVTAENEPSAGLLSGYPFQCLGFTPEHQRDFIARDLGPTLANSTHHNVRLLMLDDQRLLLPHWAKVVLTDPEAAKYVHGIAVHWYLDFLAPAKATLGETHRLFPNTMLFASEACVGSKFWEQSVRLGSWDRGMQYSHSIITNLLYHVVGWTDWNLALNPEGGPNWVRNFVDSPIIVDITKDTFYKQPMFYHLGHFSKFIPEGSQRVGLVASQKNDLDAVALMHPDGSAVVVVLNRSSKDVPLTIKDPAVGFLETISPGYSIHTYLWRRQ
Cytochrome P450 1A2 (Homo sapiens), sequence (P05177 whole entry, looked up): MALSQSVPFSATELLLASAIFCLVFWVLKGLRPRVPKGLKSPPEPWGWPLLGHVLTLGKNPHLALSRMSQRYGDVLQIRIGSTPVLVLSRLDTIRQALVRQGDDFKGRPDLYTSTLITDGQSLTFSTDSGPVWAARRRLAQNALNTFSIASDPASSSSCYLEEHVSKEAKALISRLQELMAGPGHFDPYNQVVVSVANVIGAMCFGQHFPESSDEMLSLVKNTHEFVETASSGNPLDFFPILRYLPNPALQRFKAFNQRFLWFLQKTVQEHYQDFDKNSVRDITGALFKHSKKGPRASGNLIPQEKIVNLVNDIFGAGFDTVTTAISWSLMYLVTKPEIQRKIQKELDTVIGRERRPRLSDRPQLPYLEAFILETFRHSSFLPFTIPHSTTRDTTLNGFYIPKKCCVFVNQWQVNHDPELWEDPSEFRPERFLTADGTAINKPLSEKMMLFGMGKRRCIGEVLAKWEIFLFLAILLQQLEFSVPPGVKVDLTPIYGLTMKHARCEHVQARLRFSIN

For `COc1ccccc1-c1cncnc1NCCc1cnc[nH]1`, the Potency in [1] is > 11.4 µM (inactive); in [3], 1.26 µM (active); in assay [6] it was > 46 µM (inactive); in assay [7], > 46 µM (inactive); in assay [9], 0.398 µM (active); in assay [11], 0.0794 µM (active). Also, the figures for the activity change, negative = inhibition in [2], in [4] and in assay [14] were 1.24% (inactive), 3.21% (inactive) and 11.3% (inactive), respectively. Also, the activity, negative = inhibition in assay [5] was -11.6% (inactive). Moreover, the compound was called inactive in assay [8], in assay [12] and in assay [13]. The Potency entry in assay [10], in assay [15] and in assay [16] was “inactive” each time. Further, the figures for the max response in assay [14] (setting [18]) and in assay [14] (setting [19]) were 12.9% and 26.1%, respectively.

Regarding `CN(Cc1ccco1)c1cc(-c2ccccc2Cl)ncn1`, the Potency is > 11.4 µM (inactive) in assay [1]; 2.51 µM (active) in [3]; > 46 µM (inactive) in assay [6]; > 46 µM (inactive) in [7]; 7.94 µM (active) in assay [11]. In addition, the activity change, negative = inhibition in [2] is -3.34% (inactive); in [4], -22.4% (inactive); in assay [14] it was 6.03% (inactive). In addition, the activity, negative = inhibition in assay [5] was 5.83% (inactive). The outcome in assay [8], in assay [12] and in [13] was inactive. Besides, the Potency result in assay [17], in assay [15] and in assay [16] was “inactive” throughout. The max response in assay [14] (setting [18]) was -2.55%; in assay [14] (setting [19]), 5.54%.

Regarding `Cc1noc(C)c1-c1cc(N(C)C)ncn1`, the Potency in [1] is > 11.4 µM (inactive); in assay [3], 3.16 µM (active); in [6] it was > 46 µM (inactive); in assay [7] it was > 46 µM (inactive). In addition, the values for the activity change, negative = inhibition in assay [2], in assay [4] and in assay [14] were 10% (inactive), 9.29% (inactive) and 8.35% (inactive), respectively. Further, the activity, negative = inhibition in [5] is 16% (inactive). Also, the compound was called inactive in assay [8], in assay [12] and in assay [13]. Further, the Potency result in assay [17], in assay [15] and in assay [16] was “inactive” throughout. Further, the max response in assay [14] (setting [18]) is 3.97%; in assay [14] (setting [19]), 11.9%.

For `COc1cccc(-c2nccc(NCc3cccc(C)c3)n2)c1`, the Potency in assay [1] is > 11.4 µM (inactive); in [3], 0.316 µM (active); in [6], > 46 µM (inactive); in [7], > 46 µM (inactive); in [9], 3.98 µM (active); in [11] it was 6.31 µM (active). In assay [15], the Potency was 35.5 µM (active). For the same compound, the activity change, negative = inhibition in assay [2] is -15.4% (inactive); in assay [4] it was -2.73% (inactive); in assay [14], 7.01% (inactive). Moreover, in [5], the activity, negative = inhibition was -25.6% (inactive). Besides, the call in assay [8], in assay [12] and in assay [13] was inactive. Besides, the Potency entry in assay [17], in [10] and in [16] was “inactive” in each case. For the same compound, the results for the max response in assay [14] (setting [18]) and in assay [14] (setting [19]) were -6.39% and -3.6%, respectively.

In the case of `COCCNc1ccnc(-c2cccc(NS(C)(=O)=O)c2)n1`, the Potency in [1] was > 11.4 µM (inactive); in assay [3], 2 µM (active); in assay [6], > 46 µM (inactive); in assay [7], > 46 µM (inactive). For the same compound, the values for the activity change, negative = inhibition in assay [2], in assay [4] and in assay [14] were -8.74% (inactive), 12.6% (inactive) and 9.23% (inactive), respectively. Further, the activity, negative = inhibition in assay [5] is -1.1% (inactive). Also, the outcome in assay [8], in assay [12] and in [13] was inactive. Further, the Potency result in [17], in assay [10], in assay [15] and in [16] was “inactive” in each case. In addition, the values for the max response in assay [14] (setting [18]) and in assay [14] (setting [19]) were 14.8% and 25.9%, respectively.

Take `COc1ccccc1-c1cncnc1NCc1cccnc1`: the Potency was > 11.4 µM (inactive) in assay [1]; 6.31 µM (active) in assay [3]; > 46 µM (inactive) in assay [6]; > 46 µM (inactive) in assay [7]; 0.501 µM (active) in assay [9]; 3.16 µM (active) in assay [11]. Besides, the values for the activity change, negative = inhibition in assay [2], in [4] and in assay [14] were -10.2% (inactive), -4.56% (inactive) and 7.04% (inactive), respectively. Also, in assay [5], the activity, negative = inhibition is 4% (inactive). Moreover, the compound was classed as inactive in assay [8], in assay [12] and in [13]. Moreover, the Potency entry in assay [17], in assay [10], in assay [15] and in assay [16] was “inactive” each time. Also, the values for the max response in assay [14] (setting [18]) and in assay [14] (setting [19]) were 11.1% and 18.5%, respectively.
